Drawing on PubChem BioAssay AID652105 (National Center for Advancing Translational Sciences (NCATS), 2013), this text covers max response for 83 molecules.

The structures appear in SMILES notation. About 4,100 (1.2%) of roughly 330,000 compounds were called active. Another 2% or so got no clear call; they are omitted. What follows is part of a selection rich in actives, with near analogues and random picks from the rest. A number with no mark means an inactive call. How the source made its calls: active means max response of -50% or lower; inconclusive means between -30% and -50%; inactive means -30% or higher.
On the % scale 0 is the no-effect control and ±100 the full control effect.

Phosphatidylinositol 5-phosphate 4-kinase type-2 alpha (Homo sapiens), sequence (P48426 whole entry, looked up): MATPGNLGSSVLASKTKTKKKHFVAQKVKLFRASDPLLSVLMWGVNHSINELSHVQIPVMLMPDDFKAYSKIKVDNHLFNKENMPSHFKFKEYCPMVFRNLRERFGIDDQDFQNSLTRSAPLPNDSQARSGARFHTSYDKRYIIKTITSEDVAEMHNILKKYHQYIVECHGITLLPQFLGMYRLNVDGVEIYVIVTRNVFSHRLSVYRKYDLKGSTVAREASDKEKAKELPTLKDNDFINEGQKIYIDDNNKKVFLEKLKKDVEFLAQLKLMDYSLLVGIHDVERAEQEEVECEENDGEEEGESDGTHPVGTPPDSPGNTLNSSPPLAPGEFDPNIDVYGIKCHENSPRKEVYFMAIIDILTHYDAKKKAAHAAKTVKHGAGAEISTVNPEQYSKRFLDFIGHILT

The experiment addresses Phosphatidylinositol 5-phosphate 4-kinase type-2 alpha (Homo sapiens) (UniProt P48426). Nature of the experiment: qHTS for Inhibitors of phosphatidylinositol 5-phosphate 4-kinase (PI5P4K). Further: value at the top dose of about 77 µM. As to conditions: PI5P4Kalpha enzyme, ADP-Glo luminescence, 60 min; active compounds read low. In short, it runs like this:
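Luminescence from ADP-Glo served as readout of PI5P4Kalpha activity in a qHTS format. Reaction: enzyme, substrate, compound, ATP at 5 microM final, 60 min at RT.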
In general terms: In qHTS, concentration-response curves come from the screen itself.
As for `Cc1ccc(C(NC(=O)C2CCN(CCOc3ccc(Cl)cc3Cl)CC2)c2ccccn2)cc1` (stereo not drawn), the max response was 5.45%.
The result for `CC(OC(=O)CNC(=O)c1ccc(Cl)c([N+](=O)[O-])c1)C(=O)NCc1ccco1` (stereo not drawn) reads -12%; that for `CC(C)(C)c1nnc2sc(SCC(O)=C(C#N)c3nc4ccccc4[nH]3)nn2c1=O`, -56.5% (active); that for `O=S1(=O)C[C@@H](N2CCN(CCO)CC2)[C@H](COCc2ccccc2)N1`, -1.64%.
As to `COc1ccc(C2CC(c3ccc([N+](=O)[O-])cc3)=NN2C(C)=O)cc1` (stereo not drawn), the max response was 0.372%.
In the case of `CC1(C(=O)NS(=O)(=O)c2ccccc2)CCN1C(=O)C1CCCCC1` (stereo not drawn), the max response was 0.69%.
With `COc1ccc(-c2cc(NC(C)=O)c3ncc(-c4cc(OC)c(OC)c(OC)c4)n3c2)cn1`, the max response was -8.79%.
`CC(C)c1ccc(CC(=O)N2CCC2(C)C(=O)NS(=O)(=O)c2ccc(C(C)(C)C)cc2)cc1` (stereo not drawn): the max response is 3.85%.
In the case of `CCCCCCn1c(=O)n2n(c1=O)C[C@]1(OC(=O)NCc3ccc(OC)c(OC)c3)CN(S(=O)(=O)c3ccc(C)cc3)C[C@]1(O)C2`, the max response was 3.29%.
The result for `COc1ccc(-c2ccc(C(=O)NC(C)C)c3occc23)c(C)c1` reads 4%; that for `COC(=O)c1ccc2nc(-c3ccc(Cl)cc3)c(Cc3cccc(F)c3)n2c1`, 7.01%.
On to `CCN1CCCC1CNC(=O)c1ccc2c(c1)NC(=O)/C(=C\c1ccccc1F)S2` (stereo not drawn), for which the max response is -0.909%.
The result for `S=C(NCCc1ccccc1)Nc1ccccc1` reads -4.55%.
As for `O=C(Nc1ccc(S(=O)(=O)Nc2nccs2)cc1)c1cc(=O)[nH]c2ccccc12`, the max response was -12.6%.
For `C=CCC[C@H](CCCCC)OC(=O)/C=C/[C@H](O)[C@@H](O)C[C@@H](O)CC=C`, the max response was 17.1%.
As for `O=C(NCc1ccc(F)cc1)c1cc(C2CCCCN2C(=O)c2cccs2)on1` (stereo not drawn), the max response is -3.15%.
As to `O=C(Nc1nc(-c2ccncc2)cs1)C1COc2ccccc2O1` (stereo not drawn), the max response was -62.8% (active).
Take `COc1ccc(NC(=O)c2sc(=O)n(Cc3ccc(S(=O)(=O)N(C)C)cc3)c2C)cc1`: the max response is -4.44%.
Turning to `O=C(COC(=O)c1ccccc1O)NCc1ccco1`, the max response is -51.6% (active).
As for `COC(=O)[C@@]12C[C@@H](CC(=O)NCCCCc3ccccc3)C(=O)N(CCc3ccc(OC)c(OC)c3)C1=CCC(C)(C)C2`, the max response was 21.2%.
As to `CCC(=O)N1CCC(C)(C(=O)Nc2cc(OC)c(OC)c(OC)c2)C1` (stereo not drawn), the max response is 10.8%.
In the case of `N=c1c2c3c(sc2ncn1N)CCCCC3`, the max response is 0.011%.
As to `O=C(CSc1nc2ccccc2s1)Nc1ccc(C(=O)O)cc1`, the max response was -69.8% (active).
As for `COc1ccc(CCCNC(=O)C2Cc3c(-c4cccc(C(N)=O)c4)ccnc3O2)cc1` (stereo not drawn), the figure is -10.3%; as for `Cc1cc2nc(-c3ccc(F)cc3)c(Cc3ccsc3)n2c(C)c1Br`, 7.62%; as for `CCOC(=O)c1c(NC(=S)NC(=O)/C=C/c2cccs2)sc(C)c1C`, -4.36%.
The result for `CC(=O)Nc1cccc(-c2cc(NC(C)=O)c3ncc(-c4ccccc4)n3c2)c1` reads -5.78%; that for `COc1cc(/C=C2/C(=O)NN(c3cccc(Cl)c3)C2=O)cc(Br)c1O`, -54.1% (active); that for `CC1(C)OC(=O)C2=C(C[C@@H](C3CCCCC3)O[C@@H]2c2ccc(Cl)cc2)O1`, 10.9%.
As for `Cc1cccc(C)c1-n1nnnc1C1(C)CCC(=O)N1CCOc1ccccc1` (stereo not drawn), the max response was 6.34%.
Take `COc1cc(C=C(OC(C)=O)c2ccc3c(c2)OCO3)cc(OC)c1OC`: the max response is 3.06%.
As for `O=C(CNC(=O)C1COc2ccccc2O1)N/N=C/c1cc(Br)c(O)c(Br)c1` (stereo not drawn), the max response is -78.5% (active).
The result for `COC(=O)C1=C(C)N(C)C(=O)NC1c1ccc([N+](=O)[O-])o1` (stereo not drawn) reads -6.27%; that for `CC(C)C[C@H]1CN([C@@H](Cc2ccccc2)CN2CCC[C@@H]2CN2C(=O)C(=O)NC[C@@H]2Cc2ccc(O)cc2)C(=O)C(=O)N1CCc1ccccc1`, -1.65%; that for `CCn1c(SC)nc(O)c(C(c2ccc(OC)c(O)c2)c2c(O)nc(SC)n(CC)c2=O)c1=O`, -12.5%.
Turning to `CCCS(=O)(=O)NC(=O)C1(C)CCCN(C(=O)c2cccs2)C1` (stereo not drawn), the max response is 5.25%.
For the molecule `CCCCNC(=O)OC1CC2CC1[C@H]1CCCCN1C2=O` (stereo partly drawn), the max response is 2.78%.
Turning to `CN(C)C(=O)N=NC(=O)N(C)C`, the max response was -58.3% (active).
For `COc1ccc(S(=O)(=O)Nc2ccc3c(c2)OCO3)cc1Cl`, the max response was -4.52%.
For the molecule `CCCc1[nH]nc2c1C(C1CC=CCC1)C(C#N)=C(N)O2` (stereo not drawn), the max response is -60.2% (active).
The result for `CCOc1ccc2nc(N(CCN(C)C)C(=O)c3ccc4ccccc4c3)sc2c1` reads -3.3%.
With `Cc1nn(-c2ccc([N+](=O)[O-])cc2)c(N)c1-c1ccccc1`, the max response was -3.48%.
Regarding `O=[N+]([O-])c1cc(Cl)cc(/C=N/NC(=S)Nc2cc(S(=O)(=O)N3CCOCC3)ccc2Cl)c1O`, the max response was -78.8% (active).
On to `Cc1nnc(NC(=O)CCCOc2ccccc2)s1`, for which the max response is -10%.
For `Clc1ccccc1Nc1nc(NCc2cccs2)nc2ccsc12`, the max response was -4.54%.
`COc1ccc([C@H]2CC(=O)C[C@@H](CCn3cc(CC4CCCC4)nn3)O2)cc1`: the max response is 9.59%.
In the case of `Fc1ccc(COc2cccc(-c3n[nH]c(=S)o3)c2)cc1`, the max response is -51.9% (active).
Take `COc1ccc(CNC(=O)c2ccc(-c3cccnc3)c3ccoc23)cc1OC`: the max response is 0.62%.
As to `Fc1cccc(Cc2c(-c3cccc(Cl)c3)nc3ccc(Br)cn23)c1`, the max response was -13.9%.
With `O=C(CCCCCN1C(=O)c2cccc3cccc(c23)C1=O)NCc1ccco1`, the max response is 0.75%.
For the molecule `Cc1ccc(/C=C/C(=O)Nc2cc(S(=O)(=O)N3CCCCCC3)ccc2OCC(F)(F)F)o1`, the max response was 2.97%.
Consider `CCCOc1ccc(F)cc1-c1cc(C(=O)Nc2ccc(F)cc2)[nH]n1`, for which the max response is 0.345%.
Consider `COc1ccc(Br)c(Cn2c(C)c(C(=O)NCc3cccs3)sc2=O)c1`, for which the max response is 0.248%.
As for `COc1ccc(C)cc1-n1nnnc1SCc1nc2ccccc2c(=O)[nH]1`, the figure is -6.87%; as for `COc1ccc2[nH]cc(CCN3C(=O)c4ccc(C(=O)O)cc4C3=O)c2c1`, -70.3% (active); as for `Cc1cc(Br)cn2c(Cc3ccccc3C(F)(F)F)c(C3CCCCC3)nc12`, 10.4%.
The result for `NC(c1ccccc1)c1csc(NC(=O)Nc2cccc(C(F)(F)F)c2)n1` (stereo not drawn) reads -16.7%; that for `OC[C@@H]1CN(Cc2ccc3c(c2)OCO3)C[C@H](n2cnc3c(NCc4ccco4)ncnc32)O1`, -4.15%; that for `c1ccc(-c2cc(-c3nnc4sc(-c5ccccn5)nn34)[nH]n2)cc1`, -57.7% (active).
The result for `Cc1cc(O)ccc1-c1cc(C(=O)NCc2cc(C(F)(F)F)cc(C(F)(F)F)c2)[nH]n1` reads -3.12%.
Take `CCOc1ccc(CCN2C(=O)c3cccnc3C2=O)cc1OCC`: the max response was -0.64%.
In the case of `O=C(Nc1ccc(S(=O)(=O)Nc2nccs2)cc1)c1cc(-c2ccncc2)nc2ccccc12`, the max response is -67.1% (active).
As to `CCc1c(C)nc2cc(-c3cccs3)[nH]n2c1=O`, the max response is -0.23%.
Take `COc1cc(/C=C2/C(=O)NN(c3ccc(F)cc3)C2=O)cc([N+](=O)[O-])c1O`: the max response was -57.5% (active).
In the case of `CCC(c1nnnn1Cc1ccco1)N(Cc1cc2cc(OC)ccc2[nH]c1=O)C1CCCCC1` (stereo not drawn), the max response is -18.4%.
As for `Cc1csc(NC(=O)Nc2ccccc2[N+](=O)[O-])n1`, the max response was 3.76%.
Consider `CC(C)Nc1nnc(SCC(=O)c2c[nH]c3ccccc23)s1`, for which the max response is -3.57%.
The result for `Nc1ncnc2c1ncn2[C@@H]1O[C@H](C(=O)N2CCCN(Cc3ccccc3F)CC2)[C@@H](O)[C@H]1O` reads 1.03%; that for `C#Cc1ccc(NC(=O)C2(C)CCN2C(=O)Cc2ccc(-c3ccccc3)cc2)cc1` (stereo not drawn), 26.3%; that for `CC(=O)Nc1ccc(S(=O)(=O)Oc2ccc(/C=N/N=C3/NC(=O)C(CC(=O)O)S3)cc2)cc1` (stereo not drawn), -65% (active).
For `COC(=O)c1sc(NC(=O)COC(=O)C2CCC2)c(C(=O)OC)c1C`, the max response was 16.3%.
Turning to `CC(C)N(Cc1nnc(-c2ccccc2Br)o1)C(=O)c1cc(Cl)nc2ccccc12`, the max response is 9.3%.
With `CC(C)C[C@H]1CNC(=O)C(=O)N1C[C@H]1CCCN1C[C@H](Cc1ccc(O)cc1)N1C[C@H](CC(C)C)N(CC2CCCCCC2)C(=O)C1=O`, the max response was -0.421%.
For `O=C(Nc1ccc(Cl)cc1)C1Cc2c(-c3ccc4c(c3)OCO4)ccnc2O1` (stereo not drawn), the max response was -13.4%.
As for `CN1OC[C@@H]2CN(S(=O)(=O)c3cccc4ccccc34)[C@H](c3ccc(N4CCCCC4)cc3)C[C@@H]21`, the figure is 7.24%; as for `CCOC(=O)[C@]12CCC=C1N(Cc1cccc3ccccc13)C(=O)[C@H](CC(=O)NCc1cccc(C(F)(F)F)c1)C2`, 11%; as for `C[C@@H]1CN([C@H](C)CO)S(=O)(=O)c2ccc(C#C[C@@H](C)O)cc2O[C@@H]1CN(C)Cc1ccc(-c2ccccc2)cc1`, 2.03%.
Turning to `COc1cccc2sc(N(CCCN(C)C)C(=O)C(c3ccccc3)c3ccccc3)nc12`, the max response is 12.8%.
As to `OC(c1ccc(Cl)c(F)c1)c1ncc(-c2ccccc2Cl)[nH]1` (stereo not drawn), the max response was 10.9%.
For `O=[N+]([O-])c1ccc(N2CCOCC2)cc1`, the max response is 2.48%.
Turning to `CC=CCn1c(SCCCc2ccccc2)nc2c1c(=O)[nH]c(=O)n2C`, the max response was -3.45%.
In the case of `Cc1ccc2[nH]cc(CCCN3C(=O)c4ccccc4C3=O)c2c1`, the max response was -7.36%.
Turning to `CCCNC(=O)c1cc2c(c(-c3cccc(-c4ccc(C#N)cc4)c3)n1)[C@@H](CCO)N(C(=O)CC)C2`, the max response is -0.337%.
